The list is not random: actives were taken first. Their share in the collection is about 3.5%.
TEAD-YAP block: TEAD-YAP interaction inhibition, primary screen, TEAD-YAP interaction inhibitor project, luminescence, HEK-TIYL cells; TEAD-Gal4/YAP UAS-luciferase luminescence; inhibition, % at 9.12 µM; 640,000 tested, 1.4% active; in the data active = inhibition above about 32%;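 note: 0% = median of test compound wells and 100% = reference inhibitor wells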
FBW7 act: FBW7 E3 ligase activators, primary screen, biochemical, AlphaScreen, human; AlphaScreen FBW7–phospho-cyclin E peptide binding, activator screen; normalized activity (activation), % at 26.1 µM; 650,000 tested, 0.13% active; in the data active = normalized activity above about 1.9%;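 note: purified mutant Fbw7 with reduced substrate affinity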
MITF inh: MITF inhibitors, primary screen, biochemical, AlphaScreen, human; AlphaScreen MITF homodimerization, bead proximity signal; AID 1259374, 2018; 650,000 tested, 0.91% active; Microphthalmia-associated transcription factor (Homo sapiens), O75030; inhibition, % at 2.6 µM; in the data active = inhibition above about 50%;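 note: 0% = vehicle wells with protein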
Target sequence (O75030 whole entry, looked up): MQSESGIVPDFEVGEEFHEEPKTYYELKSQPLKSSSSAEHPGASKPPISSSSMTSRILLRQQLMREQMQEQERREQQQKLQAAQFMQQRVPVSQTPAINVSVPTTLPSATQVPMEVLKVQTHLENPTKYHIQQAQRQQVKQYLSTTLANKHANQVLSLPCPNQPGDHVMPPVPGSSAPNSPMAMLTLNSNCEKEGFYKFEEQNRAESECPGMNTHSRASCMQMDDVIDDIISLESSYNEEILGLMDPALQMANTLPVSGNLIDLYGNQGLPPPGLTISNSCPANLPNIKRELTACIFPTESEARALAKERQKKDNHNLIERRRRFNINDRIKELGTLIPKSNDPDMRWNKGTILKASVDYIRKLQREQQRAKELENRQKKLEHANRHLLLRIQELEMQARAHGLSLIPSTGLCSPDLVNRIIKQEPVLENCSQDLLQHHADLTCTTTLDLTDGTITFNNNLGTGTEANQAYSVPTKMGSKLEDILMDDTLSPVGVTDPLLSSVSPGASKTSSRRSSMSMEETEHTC
GPR151 ag: activators of human GPR151, primary screen, cell-based, PathHunter beta-arrestin, luminescence; G-protein coupled receptor 151 (Homo sapiens), Q8TDV0; PathHunter beta-arrestin GPR151 cells; activation, % at 11.2 µM; 650,000 tested, 1% active; in the data active = activation above about 4.9%;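 note: 0% = median of compound wells and 100% = cells with positive control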
GPR151 conf act: GPR151 activators, triplicate retest, confirmation, cell-based, PathHunter beta-arrestin, luminescence. shares compounds with GPR151 ag. GPR151 PathHunter beta-arrestin cells, 90 min; % of EA-reagent control over plate median. activation, % at 11.2 µM. 6,700 tested, under 10 active;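 active = mean percent activation across replicates above the confirmation screen cutoff of 4.91%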
GPR119 counter: GPR119 activators in beta-arrestin cells, counter-screen for GPR151 activator project, cell-based, PathHunter beta-arrestin, luminescence, triplicate; AID 1508611, 2020; 90 min; 0 = compound-well median, 100 = enzyme-acceptor control; shares compounds with GPR151 ag; 6,700 tested, 0.3% active; activation, % at 11.2 µM;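 active = mean percent activation in the counterscreen above 29.09%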;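 note: counterscreen on off-target GPR119 to flag nonselective hits from the GPR151 activator screen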
The depositor's hits bear a star; . = no result shown; ! = not confirmed by another sample.

SMILES	TEAD-YAP block	FBW7 act	MITF inh	GPR151 ag	GPR151 conf act	GPR119 counter
CCCc1nc2ccccc2c(=O)n1-c1c(C)n(C)n(-c2ccccc2)c1=O	-4.5	-0.1	4.0	6.8*	-0.4	-11.9
COc1ccc(CN2CCN(C3CCSCC3)CC2CCO)c(F)c1 (centres undefined)	14.2	0.0	-4.0	0.3	.	.
Cc1cc(C)cc(NS(=O)(=O)c2cc(C(N)=O)ccc2C)c1	6.6	0.3	13.9	13.0*	-0.1	7.8
Cc1ccc(CNC(=O)c2cc3c(=O)n4cccc(C)c4nc3n(C)c2=N)cc1	1.0	0.1	6.4	11.3*	-0.1	0.1
O=C(NCc1ccc(F)cc1)c1nn2c(C(F)(F)F)cc(-c3ccccc3)nc2c1Br	1.7	-0.1	2.2	5.9*	-0.5	-4.2
COC(=O)c1cc([N+](=O)[O-])c(C(=O)OC)cc1Oc1ccc(Cl)cc1	-14.7	-0.4	5.0	6.4*	-0.4	-9.5
Cn1c(SCC(=O)Nc2ccc(OC(F)(F)F)cc2)nc2c1c(=O)n(Cc1ccc(Cl)cc1Cl)c(=O)n2C	5.1	-0.1	-3.7	-0.2	.	.
Cc1cc(F)ccc1NS(=O)(=O)c1c[nH]c2ccc([N+](=O)[O-])cc12	1.8	0.6	-2.0	-0.6	.	.
Cc1ccc(S(=O)(=O)N(CC(N)=O)Cc2cccc(C)c2)cc1	5.1	0.3	6.5	5.2*	1.6	11.2
O=C1CC2(CCN(C(=O)c3cc4ccccc4oc3=O)CC2)Oc2ccccc21	9.0	0.6	3.1	0.2	.	.
COc1ccc(-c2nc3ccccc3c(=O)n2OC(=O)c2ccc(C(C)(C)C)cc2)cc1OC	-13.6	0.1	-3.4	-1.8	.	.
CCOc1ccc(/C=N/N2C(=O)c3ccccc3C2=O)cc1	3.2	-0.1	-13.2	-0.8	.	.
COc1ccc(S(=O)(=O)n2c(=O)n(S(=O)(=O)c3ccc(OC)cc3)c3ccccc32)cc1	0.8	0.1	7.1	-0.6	.	.
COc1cccc(CN2CCN(Cc3cccs3)C(CCO)C2)c1 (centres undefined)	-5.2	-0.1	-3.2	0.2	.	.
O=C(c1c(C(F)(F)F)nc2ccccn12)N1CCC1	1.2	0.2	10.2	-0.8	.	.
O=C(Cc1ccccc1)NS(=O)(=O)c1ccc(N=NN2CCCCC2)cc1	1.5	-0.1	-0.8	7.3*	1.1	7.7
Cc1ccccc1C(=O)Nc1ccc(-c2ccc([N+](=O)[O-])cc2)cc1	-24.5	0.1	-3.2	2.2	.	.
O=C(CN1CCN(C(c2ccccc2)c2ccccc2)CC1)NCc1cccs1	-4.9	-0.3	35.0	-0.5	.	.
Nc1nc2ncc(CNc3ccc(C(=O)N[C@@H](CCC(=O)O)C(=O)O)cc3)nc2c(=O)[nH]1	.	0.0	8.9	5.6*	0.5	-1.7
Cc1ccc(-c2csc(N3CCN(CC(=O)Nc4ccc([N+](=O)[O-])cc4)CC3)n2)cc1	-4.2	0.0	8.5	7.0*	0.6	8.6
CC1CN(c2cc(N3CCOCC3)c(F)cc2[N+](=O)[O-])CCN1C(=O)c1cccs1 (centres undefined)	-18.8	-0.2	0.4	7.6*	-0.1	-0.2
O=C(Oc1ccccc1)N1CCN2C(=O)[C@@H]3CCCN3C(=O)[C@H]2C1	-5.7	-0.1	42.4	1.6	.	.
COc1ccc(/C=C2\SC(=S)N(c3ccc(O)c(C(=O)O)c3)C2=O)cc1	5.8	0.0	0.3	-0.5	.	.
Cc1ccnc(-n2cccc2CN2CCC3(CC2)NC(=O)c2ccccc2O3)c1	-6.6	-0.1	-1.4	0.2	.	.
Cc1ccccc1NC(=O)CN(c1ccc(Cl)cc1C)S(C)(=O)=O	-3.0	-0.1	0.6	5.3*	0.8	14.2
SMILES	TEAD-YAP block	FBW7 act	MITF inh	GPR151 ag	GPR151 conf act	GPR119 counter
COc1ccc(OC)c(S(=O)(=O)N2CCN(CC(=O)c3ccco3)CC2)c1	3.4	0.1	3.0	6.8*	0.2	-7.3
COc1cc(CN2CCN(CCOCCO)CC2)c([N+](=O)[O-])cc1OC	1.1	-0.1	-27.9	-0.9	.	.
CC(CCc1ccccc1)NC(=O)Cn1c(CO)nc2ccccc21 (centres undefined)	5.1	0.0	-10.9	6.2*	0.3	9.6
CCOc1cc(C=O)ccc1OCCOc1ccccc1OC	6.6	-0.2	-2.1	10.8*	1.1	11.9
CCn1nc(CCC(=O)O)c2ccccc2c1=O	1.6	0.0	-9.4	-0.7	.	.
CCOC(=O)c1c(NC(=S)NC(=O)N(C)C)sc(C)c1-c1cccs1	-0.2	-0.1	1.3	5.1*	0.7	6.8
CNS(=O)(=O)c1ccc(N/C=C(\C#N)c2nc3ccccc3o2)cc1	-29.9	0.3	12.3	1.4	.	.
Cc1occc1-c1nnc(SCc2nc3ccccc3s2)n1N	-44.9	0.0	6.4	-1.6	.	.
COc1cc2[nH]c(=S)nc(NCc3ccc4c(c3)OCO4)c2cc1OC	-0.1	0.2	14.2	-0.1	.	.
O=C(O)c1cccc(NC(=O)c2cccc([N+](=O)[O-])c2)c1	2.4	0.1	8.8	-8.2	.	.
Cc1ccccc1/C=N/n1c(-c2ccncc2)n[nH]c1=S	12.6	0.0	-10.8	0.9	.	.
O=C(N/N=C/c1cccc(O)c1)c1cccnc1	-1.2	-0.1	5.7	5.8*	-0.6	-11.2
CC(C)NC[C@H](O)COc1cccc2ccccc12	1.2	0.2	-17.8	8.0*!	1.7	4.6
C1=C(c2nc3ccc(-c4ccncc4)cc3[nH]2)CCOc2ccccc21	8.2	0.2	-0.5	10.0*	0.7	20.7
Cc1ccc(C2=NN(c3nc(-c4ccc(C)c(C)c4)cs3)C(c3ccc(Cl)cc3)C2)cc1 (centres undefined)	4.7	0.2	13.7	1.4	.	.
COC(=O)c1ccc(NC(=O)c2ccc(C)cc2Cl)cc1	-25.8	0.0	8.0	-0.5	.	.
CN1CCOCCOCCOCCOCCOCC1	-4.5	0.0	-0.5	6.3*	0.2	-6.7

From PubChem BioAssay
